# In PubChem BioAssay AID1159580 (chemical genetic matrix, 2015):
# Out of some 5,500 compounds screened, about 2,000 (36%) were called active. Another 18% or so got no clear call; they are omitted. This is one part of the list. Values without a mark were called inactive. Cut-off read from the data, not from the text of the source: active = normalized growth mostly below about 0.91 (no sharp cut-off); inconclusive = no clear call, values can overlap the other calls; inactive = mostly above about 0.92.
# Assay: chemical genetic growth profiling, strain panel (AID 1159580);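 note: tested at 20 µM; growth read once vehicle control cultures reached saturation at 30 °C; 1 = growth at the plate median or of vehicle wells; lower values mean less growth of the strain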
# Conditions: S. cerevisiae deletion strains, growth OD
# [1] = locus YHR030C, strain SLT2, stronger effect = lower value
# [2] = locus YHR079C, strain IRE1, stronger effect = lower value
# [3] = locus YJL095W, strain BCK1, stronger effect = lower value
# [4] = locus YJR066W, strain TOR1, stronger effect = lower value
# [5] = locus YLR113W, strain HOG1, stronger effect = lower value
# [6] = locus YNL183C, strain NPR1, stronger effect = lower value
# [7] = locus YOR231W, strain MKK1, stronger effect = lower value
# [8] = locus YPL256C, strain CLN2, stronger effect = lower value
structure (smiles),measurement,setting,value
O=C1Nc2ccccc2/C1=N/N=C\c1ccccc1Cl,normalized growth,"locus YAR019C, strain CDC15, stronger effect = lower value",0.975
same,normalized growth,"locus YBL105C, strain PKC1, stronger effect = lower value",0.967
same,normalized growth,"locus YBR135W, strain CKS1, stronger effect = lower value",0.986
same,normalized growth,"locus YBR136W, strain MEC1, stronger effect = lower value",0.966
same,normalized growth,"locus YBR160W, strain CDC28, stronger effect = lower value",0.972
same,normalized growth,"locus YDL017W, strain CDC7, stronger effect = lower value",0.97
same,normalized growth,"locus YDL028C, strain MPS1, stronger effect = lower value",0.97
same,normalized growth,"locus YDL101C, strain DUN1, stronger effect = lower value",0.97
same,normalized growth,"locus YDL108W, strain KIN28, stronger effect = lower value",0.969
same,normalized growth,"locus YDL132W, strain cdc53, stronger effect = lower value",0.977
same,normalized growth,"locus YDL214C, strain PRR2, stronger effect = lower value",0.92
same,normalized growth,"locus YDR052C, strain DBF4, stronger effect = lower value",0.968
same,normalized growth,"locus YDR054C, strain cdc34, stronger effect = lower value",0.97
same,normalized growth,"locus YDR226W, strain ADK1, stronger effect = lower value",0.987
same,normalized growth,"locus YDR477W, strain SNF1, stronger effect = lower value",0.909
same,normalized growth,"locus YER123W, strain YCK3, stronger effect = lower value",0.85
same,normalized growth,"locus YER133W, strain GLC7, stronger effect = lower value",0.928
same,normalized growth,"locus YFL009W, strain cdc4, stronger effect = lower value",0.978
same,normalized growth,"locus YFL029C, strain CAK1, stronger effect = lower value",0.982
same,normalized growth,"locus YFR003C, strain YPI1, stronger effect = lower value",0.966
same,normalized growth,"locus YFR019W, strain FAB1, stronger effect = lower value",0.935
same,normalized growth,"locus YFR028C, strain CDC14, stronger effect = lower value",0.987
same,normalized growth,"locus YGR040W, strain KSS1, stronger effect = lower value",0.903
same,normalized growth,"locus YGR052W, strain FMP48, stronger effect = lower value",0.838
same,normalized growth,"locus YGR092W, strain DBF2, stronger effect = lower value",0.867
same,normalized growth,[1],0.83 (active)
same,normalized growth,[2],0.906
same,normalized growth,"locus YHR082C, strain KSP1, stronger effect = lower value",0.918
same,normalized growth,"locus YHR205W, strain SCH9, stronger effect = lower value",0.858
same,normalized growth,"locus YIL147C, strain SLN1, stronger effect = lower value",0.973
same,normalized growth,[3],0.798
same,normalized growth,"locus YJL128C, strain PBS2, stronger effect = lower value",0.925
same,normalized growth,"locus YJL157C, strain FAR1, stronger effect = lower value",0.928
same,normalized growth,"locus YJR016C, strain ILV3, stronger effect = lower value",0.986
same,normalized growth,"locus YJR066W, strain TOR1 (second series), stronger effect = lower value",0.916
same,normalized growth,[4],0.9
same,normalized growth,"locus YKL048C, strain ELM1, stronger effect = lower value",0.901
same,normalized growth,"locus YKL067W, strain YNK1, stronger effect = lower value",0.896
same,normalized growth,"locus YKL101W, strain HSL1, stronger effect = lower value",0.893
same,normalized growth,"locus YKL193C, strain SDS22, stronger effect = lower value",0.971
same,normalized growth,"locus YKL203C, strain TOR2, stronger effect = lower value",0.954
same,normalized growth,[5],0.708 (active)
same,normalized growth,"locus YLR133W, strain CKI1, stronger effect = lower value",0.916
same,normalized growth,"locus YLR403W, strain SFP1, stronger effect = lower value",0.902
same,normalized growth,"locus YML070W, strain DAK1, stronger effect = lower value",0.897
same,normalized growth,"locus YMR001C, strain CDC5, stronger effect = lower value",0.976
same,normalized growth,"locus YMR205C, strain PFK2 (second series), stronger effect = lower value",0.887
same,normalized growth,"locus YMR277W, strain FCP1, stronger effect = lower value",0.972
same,normalized growth,"locus YNL006W, strain LST8, stronger effect = lower value",0.974
same,normalized growth,"locus YNL020C, strain ARK1, stronger effect = lower value",0.896
same,normalized growth,"locus YNL161W, strain CBK1, stronger effect = lower value",0.976
same,normalized growth,[6],0.841
same,normalized growth,"locus YNL207W, strain RIO2, stronger effect = lower value",0.974
same,normalized growth,"locus YNL222W, strain SSU72, stronger effect = lower value",0.979
same,normalized growth,"locus YNL307C, strain MCK1 (second series), stronger effect = lower value",0.855
same,normalized growth,"locus YOL078W, strain AVO1, stronger effect = lower value",0.968
same,normalized growth,"locus YOL136C, strain PFK27, stronger effect = lower value",0.904
same,normalized growth,"locus YOR061W, strain CKA2, stronger effect = lower value",0.888
same,normalized growth,"locus YOR119C, strain RIO1, stronger effect = lower value",0.93
same,normalized growth,[7],0.823
same,normalized growth,"locus YOR329C, strain SCD5, stronger effect = lower value",0.965
same,normalized growth,"locus YPL031C, strain PHO85, stronger effect = lower value",0.877
same,normalized growth,"locus YPL153C, strain RAD53, stronger effect = lower value",0.915
same,normalized growth,"locus YPL204W, strain HRR25, stronger effect = lower value",0.888
same,normalized growth,"locus YPL209C, strain IPL1, stronger effect = lower value",0.977
same,normalized growth,[8],0.907
same,normalized growth,"locus YPR025C, strain CCL1, stronger effect = lower value",0.97
same,normalized growth,"locus YPR106W, strain ISR1, stronger effect = lower value",0.97
same,normalized growth,"locus YPR111W, strain DBF20, stronger effect = lower value",0.963
same,normalized growth,"strain NNK1, stronger effect = lower value",0.967
same,normalized growth,"strain TSCII, stronger effect = lower value",0.976
CC[C@]12C=CCN3CC[C@@]4(c5ccc(OC)cc5N(C)C4[C@@](O)(C(=O)OC)[C@@H]1OC(C)=O)[C@@H]32 (stereo partly specified),normalized growth,"locus YAL021C, strain ccr4, stronger effect = lower value",1.01
same,normalized growth,"locus YAL026C, strain drs2, stronger effect = lower value",0.993
same,normalized growth,"locus YAL030W, strain snc1, stronger effect = lower value",1.02
same,normalized growth,"locus YBL061C, strain skt5, stronger effect = lower value",1.01
same,normalized growth,"locus YBR009C, strain hhf1, stronger effect = lower value",1.01
same,normalized growth,"locus YBR023C, strain chs3, stronger effect = lower value",1.01
same,normalized growth,"locus YBR171W, strain sec66, stronger effect = lower value",0.995
same,normalized growth,"locus YBR231C, strain swc5, stronger effect = lower value",0.996
same,normalized growth,"locus YBR279W, strain paf1, stronger effect = lower value",1
same,normalized growth,"locus YCL011C, strain gbp2, stronger effect = lower value",1.02
same,normalized growth,"locus YCL016C, strain dcc1, stronger effect = lower value",0.988
same,normalized growth,"locus YCL061C, strain MRC1, stronger effect = lower value",1.01
same,normalized growth,"locus YCL069W, strain vba3, stronger effect = lower value",1
same,normalized growth,"locus YCR088W, strain abp1, stronger effect = lower value",1
same,normalized growth,"locus YDL005C, strain med2, stronger effect = lower value",0.992
same,normalized growth,"locus YDL040C, strain nat1, stronger effect = lower value",1.02
same,normalized growth,"locus YDR001C, strain nth1, stronger effect = lower value",1.02
same,normalized growth,"locus YDR069C, strain doa4, stronger effect = lower value",0.989
same,normalized growth,"locus YDR137W, strain rgp1, stronger effect = lower value",0.949
same,normalized growth,"locus YDR159W, strain sac3, stronger effect = lower value",1
same,normalized growth,"locus YDR195W, strain ref2",1.01
same,normalized growth,"locus YDR297W, strain sur2, stronger effect = lower value",0.996
same,normalized growth,"locus YDR334W, strain swr1, stronger effect = lower value",1.04
same,normalized growth,"locus YDR335W, strain msn5, stronger effect = lower value",1.01
same,normalized growth,"locus YDR392W, strain spt3, stronger effect = lower value",0.943
same,normalized growth,"locus YEL003W, strain gim4, stronger effect = lower value",1
same,normalized growth,"locus YEL037C, strain rad23, stronger effect = lower value",1
same,normalized growth,"locus YEL061C, strain CIN8 (second series), stronger effect = lower value",1.02
same,normalized growth,"locus YER015W, strain faa2, stronger effect = lower value",1.01
same,normalized growth,"locus YER016W, strain bim1, stronger effect = lower value",0.993
same,normalized growth,"locus YER111C, strain swi4, stronger effect = lower value",0.981
same,normalized growth,"locus YER155C, strain BEM2 (second series), stronger effect = lower value",0.973
same,normalized growth,"locus YFR010W, strain ubp6, stronger effect = lower value",1
same,normalized growth,"locus YGL167C, strain pmr1, stronger effect = lower value",0.992
same,normalized growth,"locus YGL173C, strain kem1, stronger effect = lower value",0.998
same,normalized growth,"locus YGL227W, strain vid30, stronger effect = lower value",0.989
same,normalized growth,"locus YGL240W, strain doc1, stronger effect = lower value",1
same,normalized growth,"locus YGL253W, strain hxk2, stronger effect = lower value",1.03
same,normalized growth,"locus YHR013C, strain ard1, stronger effect = lower value",0.966
same,normalized growth,"locus YHR027C, strain rpn1, stronger effect = lower value",1.01
same,normalized growth,[1],0.912
same,normalized growth,[2],0.924
same,normalized growth,"locus YHR142W, strain chs7, stronger effect = lower value",1.04
same,normalized growth,"locus YJL092W, strain hpr5, stronger effect = lower value",1.01
same,normalized growth,"locus YJL095W, strain BCK1 (second series), stronger effect = lower value",1
same,normalized growth,[3],0.983
same,normalized growth,"locus YJL115W, strain asf1, stronger effect = lower value",0.999
same,normalized growth,"locus YJL129C, strain trk1, stronger effect = lower value",1.02
same,normalized growth,"locus YJL154C, strain vps35, stronger effect = lower value",0.992
same,normalized growth,"locus YJL164C, strain tpk1, stronger effect = lower value",1.01
same,normalized growth,"locus YJL166W, strain qcr8, stronger effect = lower value",1.01
same,normalized growth,"locus YJL187C, strain SWE1, stronger effect = lower value",1
same,normalized growth,[4],0.909
same,normalized growth,"locus YKL160W, strain elf1, stronger effect = lower value",0.995
same,normalized growth,"locus YKR026C, strain gcn3, stronger effect = lower value",1.01
same,normalized growth,"locus YKR091W, strain srl3, stronger effect = lower value",0.992
same,normalized growth,"locus YLL001W, strain dnm1, stronger effect = lower value",0.997
same,normalized growth,"locus YLL026W, stronger effect = lower value",0.992
same,normalized growth,"locus YLL041C, strain sdh2, stronger effect = lower value",1.01
same,normalized growth,"locus YLR027C, strain aat2, stronger effect = lower value",1.01
same,normalized growth,[5],0.942
same,normalized growth,"locus YLR221C, strain rsa3, stronger effect = lower value",0.999
same,normalized growth,"locus YLR258W, strain gsy2, stronger effect = lower value",1.01
same,normalized growth,"locus YLR262C, strain YPT6 (second series), stronger effect = lower value",0.927
same,normalized growth,"locus YLR320W, strain mms22, stronger effect = lower value",0.97
same,normalized growth,"locus YLR342W, strain FKS1, stronger effect = lower value",0.965
same,normalized growth,"locus YLR357W, strain rsc2, stronger effect = lower value",1.02
same,normalized growth,"locus YLR370C, strain arc18, stronger effect = lower value",1.01
same,normalized growth,"locus YLR384C, strain iki3, stronger effect = lower value",1.01
same,normalized growth,"locus YML120C, strain ndi1, stronger effect = lower value",0.994
same,normalized growth,"locus YMR058W, strain fet3, stronger effect = lower value",1.04
same,normalized growth,"locus YMR125W, strain sto1, stronger effect = lower value",1.03
same,normalized growth,"locus YMR129W, stronger effect = lower value",1
same,normalized growth,"locus YMR205C, strain PFK2, stronger effect = lower value",1.01
same,normalized growth,"locus YMR231W, strain pep5, stronger effect = lower value",0.993
same,normalized growth,"locus YNL071W, strain lat1, stronger effect = lower value",0.985
same,normalized growth,[6],0.961
same,normalized growth,"locus YNL209W, strain ssb2, stronger effect = lower value",1.01
same,normalized growth,"locus YNL248C, strain rpa49, stronger effect = lower value",0.982
same,normalized growth,"locus YNL322C, strain KRE1 (second series), stronger effect = lower value",0.987
same,normalized growth,"locus YNR049C, strain mso1, stronger effect = lower value",1.01
same,normalized growth,"locus YOR001W, strain rrp6, stronger effect = lower value",1.01
same,normalized growth,"locus YOR070C, strain gyp1, stronger effect = lower value",1
same,normalized growth,"locus YOR080W, strain dia2, stronger effect = lower value",1
same,normalized growth,"locus YOR083W, strain WHI5, stronger effect = lower value",0.934
same,normalized growth,"locus YOR106W, strain vam3, stronger effect = lower value",0.994
same,normalized growth,[7],0.928
same,normalized growth,"locus YOR265W, strain rbl2, stronger effect = lower value",1.01
same,normalized growth,"locus YOR270C, strain vph1, stronger effect = lower value",0.934
same,normalized growth,"locus YOR290C, strain snf2, stronger effect = lower value",0.999
same,normalized growth,"locus YPL051W, strain arl3, stronger effect = lower value",0.984
same,normalized growth,"locus YPL078C, strain atp4, stronger effect = lower value",0.989
same,normalized growth,"locus YPL106C, strain sse1, stronger effect = lower value",0.988
same,normalized growth,"locus YPL240C, strain hsp82, stronger effect = lower value",1
same,normalized growth,[8],0.923
